# Bioassay records: PubChem, The Scripps Research Institute Molecular Screening Center
# The list is not random: actives were taken first. Their share in the collection is about 4.1%.
# ssDAF-12 act = S. stercoralis DAF-12 nuclear receptor activators, primary screen, cell-based, luminescence, HEK293, GRIP1 co-expression, lit1-tk-luc; Nuclear hormone receptor DAF-12 (Strongyloides stercoralis); HEK293 ssDAF-12/GRIP1 lit1-tk-luc reporter; % of 3 µM dafachronic acid response; activation, % at 6.8 µM; 1% of 370,000 active; AID 652126, 2013;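 active = activation above the mean over all tested compounds plus 3 SD, cut at about 0.9% in these data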;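 also: 0% = DMSO-only wells and 100% = 3 µM delta7-dafachronic acid wells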
# DAX1 inh-1 = DAX1 (NR0B1) inhibitors, primary screen, cell-based, HEK293, Gal4-DAX1, luciferase luminescence; HEK293 Gal4-DAX1 luciferase reporter; inhibition, % at 6.75 µM; 0.99% of 340,000 active;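 active = inhibition above the mean over all tested compounds plus 3 SD, cut at about 4.2% in these data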;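 also: 0% = DAX1-transfected cells with DMSO and 100% = empty-vector control cells with DMSO; inhibition shows as a rise in luminescence from relieved DAX1 repression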
# Target sequence (P51843 207-470 limits assumed): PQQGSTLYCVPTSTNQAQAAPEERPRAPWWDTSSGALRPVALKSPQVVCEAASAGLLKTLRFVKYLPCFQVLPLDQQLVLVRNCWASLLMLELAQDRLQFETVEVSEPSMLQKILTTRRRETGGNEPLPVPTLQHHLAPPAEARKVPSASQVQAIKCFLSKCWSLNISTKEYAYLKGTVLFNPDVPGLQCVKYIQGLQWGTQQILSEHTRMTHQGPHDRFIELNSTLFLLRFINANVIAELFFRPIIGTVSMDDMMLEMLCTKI
# DAX1 inh-2 = DAX1 (NR0B1) inhibitors on StAR promoter, primary screen, cell-based, luminescence, SF-1 (NR5A1), full-length DAX-1; 1.1% of 370,000 active; AID 652010, 2013; inhibition, % at 6.8 µM; HEK293T StAR-luciferase reporter, SF-1/DAX-1 repression relief;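 active = inhibition above the mean over all tested compounds plus 3 SD, cut at about 3.6% in these data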;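 also: 0% = DAX-1 cells with DMSO and 100% = cells lacking DAX-1 with DMSO; higher inhibition means more luminescence from relief of DAX-1 repression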
# hcDAF-12 act = H. contortus DAF-12 nuclear receptor activators, primary screen, cell-based, luminescence, HEK293, lit1-tk-luc reporter; HEK293 hcDAF-12 lit1-tk-luc reporter; 0% DMSO, 100% Δ7-dafachronic acid; activation, % at 6.8 µM; 1.4% of 370,000 active;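 active = activation above the mean of all tested compounds plus 3 SD, cut at about 5.5% in these data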;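 also: 100% = response to 3 µM Δ7-dafachronic acid high control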
# hgDAF-12 ag = H. glycines DAF-12 receptor agonists, primary screen, cell-based, luminescence, HEK293, GAL4 fusion, UAS-luciferase. 1.8% of 370,000 active. AID 687014, 2013. HEK293 GAL4-hgDAF12 UAS-luciferase reporter, agonist luminescence; normalized to butyrate control. activation, % at 6.8 µM;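 active = activation above a cutoff set at the mean of all screened compounds plus 3 SD, cut at about 10% in these data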;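 also: 0% = DMSO wells and 100% = sodium butyrate wells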
# Active calls of the source: *; nt = not tested or not shown.
SMILES,ssDAF-12 act,DAX1 inh-1,DAX1 inh-2,hcDAF-12 act,hgDAF-12 ag
COc1cc2c(cc1[N+](=O)[O-])n(C(C)C)c(=O)n2C(C)C,-1,5.5*,0,-2,-4
COc1ccc(-n2c(C)cc(-c3cn4cccc(C)c4n3)c2C)cc1,-1,1,0,3,-1
Cn1c(=O)c2[nH]c(SCC(=O)NCCc3ccc(F)cc3)nc2n(C)c1=O,0,nt,0,0,-1
C=CCn1c(C)cc(C(=O)CSc2nc3ccccc3c(=O)[nH]2)c1C,-1,-1,1,-1,4
Oc1ccc(Oc2ccccc2F)c2cccnc12,-1,nt,nt,5.7*,2
CC(C)NC(=O)C1C(c2ccc(C(F)(F)F)cc2)=Nc2ccccc2N1C(=O)c1cccc2ccccc12 (configuration not stated),1.1*,nt,1,5,9
CN(Cc1cn(Cc2ccccc2)nn1)S(=O)(=O)c1ccccc1Br,-2,nt,0,-2,0
COC(=O)c1ccc(N2CCC(C)CC2)c(N)c1,0,2,1,2,4
Cc1ccc(C(=O)Cn2nnc3ccccc32)cc1[N+](=O)[O-],0,6.0*,1,1,0
Cn1c(SCC(=O)NCc2ccccc2)ncc(C(=O)Nc2ccccc2)c1=O,1.0*,0,2,4,0
O=C(Nc1ccncc1)Nc1cccc(Cl)c1Cl,-1,-1,-2,-3,0
CC(C(=O)Nc1ccc2c(c1)OCCO2)N(C)Cc1c(F)cccc1Cl (configuration not stated),0,4.5*,1,-2,-1
CCC(=O)Nc1c(C(=O)Nc2ccc3c(c2)OCCO3)oc2ccccc12,0,0,3,4,9
COc1cc(/C=N/NS(=O)(=O)c2ccc(C)cc2)ccc1OCc1cccc(C(=O)O)c1,0,-8,2,3,10*
CCOc1ccc(OCc2ccc(C(=O)O)o2)cc1,0,-4,1,3,10
CCc1ccc(NC2=CC(=O)C(=O)c3ccccc32)cc1,0,-1,-1,1,6
CS(=O)(=O)N1C[C@]2(c3ccccc3)CC1Cc1ccccc12,-1,nt,nt,-1,1
O=C1C=CC(=Nc2cccc3c2C(=O)c2ccccc2-3)O1,nt,0,nt,nt,nt
O=C(O)c1cc2c(ccc3ccccc32)o1,-1,-1,0,1,4
COc1ccc(Br)c(C(=O)Nc2nc3ccccc3[nH]2)c1,-1,1,1,1,3
O=C1/C(=C/c2ccccn2)COc2ccccc21,-2,0,0,-1,0
COC(=O)C[C@H]1CC[C@H]2[C@H](COc3ccc(NC(=O)C4CCOCC4)cc3C(=O)N2C)O1,-1,nt,0,-1,1
Cc1ccc(S(=O)(=O)N2CCCCC2)cc1NC(=O)COC(=O)c1c(F)cccc1F,0,0,0,-1,2
O=S1(=O)N=C(N/N=C/c2cccs2)c2ccccc21,-1,4.5*,0,-1,1
O=C(NCc1cccnc1)Nc1ccccc1,1.0*,0,0,1,2
N#CC1=C2SC=C(c3ccc(Br)cc3)N2CCCC1=O,-1,4,3.7*,3,11*
Cc1cc(C)n2nc(C(=O)NCc3ccccc3)cc2n1,-2,1,0,-1,2
Cc1cc(C(=O)Nc2sc3c(c2C#N)CCC3)no1,0,1,1,1,8
